± gives the standard deviation of the averaged measurements. The full ranking holds about 25,000 sequences; the median of “ln(normalized median fluorescence intensity)” is about 8.6, and the highest 2% start at about 10. The full list was thinned out, with the highest values kept by preference.
system: PfAP2-EXP AP2 domain (GST-tagged); test: gcPBM binding intensity (ln(normalized median fluorescence intensity)); higher = stronger DNA binding
Outline: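 DNA-binding domains from P. falciparum, fused to GST and produced in E. coli, were put on an Agilent 4 × 180k double-stranded probe array for 1 h in 1× PBS holding 1% milk, 0.2 mg/ml BSA, 0.5% salmon testes DNA and 0.03% Triton X-100. Probes were primer-extended, 36 bp long and drawn from intergenic genomic regions, with negative controls included. After Alexa488 anti-GST antibody detection and a 488 nm scan, binding intensity was set as the highest Masliner-normalised natural-log median intensity across replicate spots of either probe orientation.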

Q: Which “gcPBM binding intensity (ln)” value does the source give for “AAATTAAAATAATAATTCTACAAATTAATTTATCAT [XGTACX_negctrl_site44]” here?
A: The value was 7.97 ± 0.49.

Q: For “AATACATACATATATACATGCATACATATAAATATA [TGCATGCA_site674]”, which “gcPBM binding intensity (ln)” value is on record?
A: The value was 8.64 ± 0.35.

Q: Which “gcPBM binding intensity (ln)” value does the source give for “ACAAATAAATATATATGTACATATATTTTTTTATTT [XGTACX_site2989]” here?
A: The value was 8.56 ± 0.37.

Q: With “TTACAAATATTATAATGTACCCATTTTTTTTGCCTT [XGTACX_site6612]” as the sequence, how does the “gcPBM binding intensity (ln)” value read?
A: The value was 8.47 ± 0.39.

Q: “AACACAAGAACAGAACGTACACACACATATATATAT [XGTACX_site7347]” was tested. Which “gcPBM binding intensity (ln)” value did it give?
A: The value was 9.76 ± 0.16.

Q: How did the “gcPBM binding intensity (ln)” value turn out when “AAATAAAAAGGGTGCACACAAAAATATATATATATA [CACACA_site1728]” was run?
A: Its value is 10.5 ± 0.6.

Q: For “TATTATGTTATATATTGTACATGTTTATTGAAACAA [XGTACX_site5605]”, which “gcPBM binding intensity (ln)” value is on record?
A: The value was 8.66 ± 0.21.

Q: Which “gcPBM binding intensity (ln)” value does the source give for “ATGTAGATATATATCTGTACGTATATGTAAATATTA [XGTACX_site1516]” here?
A: Its value is 8.72 ± 0.35.

Q: Which “gcPBM binding intensity (ln)” value does the source give for “TGACCGTTTTAAGAGTGTACAAAAAAAAAAAAAAAA [XGTACX_site4141]” here?
A: Its value is 8.21 ± 0.43.

Q: How did the “gcPBM binding intensity (ln)” value turn out when “TATATTTACTTATGAAGTACATATATATATATATAT [XGTACX_site5069]” was run?
A: Its value is 10.3 ± 0.21.

Q: How did the “gcPBM binding intensity (ln)” value turn out when “AAATTAAAATATATATGTACATATATATATATATAT [XGTACX_site7844]” was run?
A: The value was 10 ± 0.42.

Q: How did the “gcPBM binding intensity (ln)” value turn out when “ATACAATGATATATACATATATATATATATATATAT [TGCATGCA_negctrl_site359]” was run?
A: Its value is 10.2 ± 0.49.

Q: How did the “gcPBM binding intensity (ln)” value turn out when “TTTTATTTATTTTATTGTACATATATAAAACTATGA [XGTACX_site3476]” was run?
A: Its value is 8.57 ± 0.42.

Q: How did the “gcPBM binding intensity (ln)” value turn out when “TTTTTTTTTTTTTTTTTTTTACGATATATTTTAAAA [XGTACX_negctrl_site401]” was run?
A: Its value is 8.03 ± 0.67.

Q: Which “gcPBM binding intensity (ln)” value does the source give for “GTGTACAGACACAAAATATATACATATATATATATA [CACACA_negctrl_site1796]” here?
A: Its value is 9.87 ± 0.54.

Q: Which “gcPBM binding intensity (ln)” value does the source give for “AAATATAATAACGAACGTACTTATTATAATTTGTAA [XGTACX_site2342]” here?
A: Its value is 8.32 ± 0.25.

Q: For “AATATTATAAATGTCACACATATATTCAAATATATA [CACACA_site4736]”, which “gcPBM binding intensity (ln)” value is on record?
A: Its value is 8.29 ± 0.38.

Q: Which “gcPBM binding intensity (ln)” value does the source give for “TTACTACTATATTATACACACATATATATATATATA [CACACA_site2621]” here?
A: The value was 10.3 ± 0.23.

Q: With “ATATATATATATATATGTACATATATTTATATTTAT [XGTACX_site6179]” as the sequence, how does the “gcPBM binding intensity (ln)” value read?
A: Its value is 9.99 ± 0.42.

Q: For “TTTTTATTTATATGATACTTATATATATATATATAT [CACACA_negctrl_site462]”, which “gcPBM binding intensity (ln)” value is on record?
A: Its value is 10.2 ± 0.16.

Q: How did the “gcPBM binding intensity (ln)” value turn out when “ATCTTTCAATAATTCACACATATATATATATATATA [CACACA_site4598]” was run?
A: The value was 10.2 ± 0.28.

Q: Which “gcPBM binding intensity (ln)” value does the source give for “ATTATATATGTATAAATATGCTATATATATATATAT [GTGCAC_negctrl_site430]” here?
A: Its value is 10.3 ± 0.17.

Q: With “TAACATAGCAATGTTTCACACACAAGAAAAAATACA [CACACA_site8747]” as the sequence, how does the “gcPBM binding intensity (ln)” value read?
A: Its value is 8.84 ± 0.45.

Q: How did the “gcPBM binding intensity (ln)” value turn out when “ATGGACAAGTTAAACGCACACAAATATATACAGACA [CACACA_site1652]” was run?
A: The value was 9.15 ± 0.73.

Q: How did the “gcPBM binding intensity (ln)” value turn out when “ACATAAATAAATTAATGTACATATATATTTGTATAT [XGTACX_site3160]” was run?
A: Its value is 8.36 ± 0.28.

Q: How did the “gcPBM binding intensity (ln)” value turn out when “AAGTATTTTTTTACATGTACATATATATATATATAT [XGTACX_site5065]” was run?
A: Its value is 10.2 ± 0.26.

Q: “AAGGTAAAATATAAGTGTACTTTTTCTTAATCTTCG [XGTACX_site514]” was tested. Which “gcPBM binding intensity (ln)” value did it give?
A: The value was 8.31 ± 0.15.

Q: How did the “gcPBM binding intensity (ln)” value turn out when “TTTCTTATATTATATAAATATATAGATGTTAATGGT [CACACA_negctrl_site706]” was run?
A: The value was 8.38 ± 0.47.

Q: Which “gcPBM binding intensity (ln)” value does the source give for “TTACAACAGAATGGTATTTTTTTATTTTAAAGAAAA [TGCATGCA_negctrl_site230]” here?
A: The value was 8.04 ± 0.38.

Q: Which “gcPBM binding intensity (ln)” value does the source give for “GACACCTGCATGAAAGTGCAAAATAGAAAAGGAACA [GTGCAC_site9593]” here?
A: Its value is 9.22 ± 0.38.

Q: TTATATGGATATACAGTGCATATATACATATAAGTG was tested. Which “gcPBM binding intensity (ln)” value did it give?
A: The value was 8.61 ± 0.26.

Q: Which “gcPBM binding intensity (ln)” value does the source give for “ATTATATTATTTTAAAGTACACACATATATTAATAT [XGTACX_site4769]” here?
A: Its value is 8.63 ± 0.24.

Q: With “TGTTCTAATTTTAATTGTACATATATACATATATAT [XGTACX_site7290]” as the sequence, how does the “gcPBM binding intensity (ln)” value read?
A: Its value is 8.46 ± 0.35.

Q: With TATATATAAATATATGTGCACTTTTTATATTTATAT as the sequence, how does the “gcPBM binding intensity (ln)” value read?
A: Its value is 9.06 ± 0.099.

Q: How did the “gcPBM binding intensity (ln)” value turn out when “TAATAAATAGGACACACACACATATATATATATTAT [CACACA_site4891]” was run?
A: Its value is 8.87 ± 0.52.

Q: Which “gcPBM binding intensity (ln)” value does the source give for “TAAAAATTAAAGTGTACACATATATATATATATATA [CACACA_site4781]” here?
A: The value was 10.2 ± 0.38.

Q: With “ATATATAATCATCACACATGCAGCCCTGATGAAAAA [TGCATGCA_site687]” as the sequence, how does the “gcPBM binding intensity (ln)” value read?
A: The value was 8.77 ± 0.38.

Q: For “AATATACAAAATATCACACATATAAAATAATATATA [CACACA_site6067]”, which “gcPBM binding intensity (ln)” value is on record?
A: Its value is 8.27 ± 0.5.

Q: Which “gcPBM binding intensity (ln)” value does the source give for “CTTAATATTCTTTAAAGTACACAAAATAAGAATATA [XGTACX_site5489]” here?
A: The value was 8.87 ± 0.59.

Q: TAAAAAATTAATAAAGTGCATAAATATTACAATATT was tested. Which “gcPBM binding intensity (ln)” value did it give?
A: Its value is 8.32 ± 0.18.

Q: Which “gcPBM binding intensity (ln)” value does the source give for “AACATAAAAAAAATATGTACATATATAATATATATA [XGTACX_site3764]” here?
A: The value was 8.85 ± 0.23.

Q: For “AAAAAAGATAATTATGCACACACACCCACCCACCCA [CACACA_site8825]”, which “gcPBM binding intensity (ln)” value is on record?
A: Its value is 9.57 ± 0.41.

Q: “TATAATAATACGTATTGTACTATTAGGTTAATTCGT [XGTACX_site264]” was tested. Which “gcPBM binding intensity (ln)” value did it give?
A: Its value is 8.34 ± 0.33.

Q: How did the “gcPBM binding intensity (ln)” value turn out when “TTTTATGATTGACACACACACAAAAAAAAAAAAAAA [CACACA_site7860]” was run?
A: The value was 8.2 ± 0.43.

Q: “TTATTTTTATATTTTAATTTTAAAAAAATTTTAATT [CACACA_negctrl_site777]” was tested. Which “gcPBM binding intensity (ln)” value did it give?
A: The value was 8.04 ± 0.46.

Q: “AAGTTGGAAAGGTTATGTACTTATTTTTTAAAATAA [XGTACX_site204]” was tested. Which “gcPBM binding intensity (ln)” value did it give?
A: Its value is 8.27 ± 0.45.

Q: With “AATAAATAAAGAAGTACACACATATATATATATATA [CACACA_site4314]” as the sequence, how does the “gcPBM binding intensity (ln)” value read?
A: Its value is 10.1 ± 0.41.

Q: “TAATTAAGAATATATAGTACATAGTTGAAAAACTTT [XGTACX_site6359]” was tested. Which “gcPBM binding intensity (ln)” value did it give?
A: The value was 8.41 ± 0.33.

Q: Which “gcPBM binding intensity (ln)” value does the source give for “TGCTTTTATTTCTTCACACATATGTAAAAAAAAGAA [CACACA_site5906]” here?
A: The value was 8.76 ± 0.42.

Q: With “ATTTTTGAACGGTACAGTACAGAATTTAATTAACCC [XGTACX_site47]” as the sequence, how does the “gcPBM binding intensity (ln)” value read?
A: The value was 9.13 ± 0.54.

Q: For “GATTATATTATATATTAAATATAAATATGTATTATA [TGCATGCA_negctrl_site66]”, which “gcPBM binding intensity (ln)” value is on record?
A: Its value is 8.04 ± 0.42.

Q: “ACCATACATACATACACACACACACCCATATATATA [CACACA_site2917]” was tested. Which “gcPBM binding intensity (ln)” value did it give?
A: The value was 8.94 ± 0.45.

Q: How did the “gcPBM binding intensity (ln)” value turn out when “ATTTATATTTTATATACACACATGAACTTATATGGA [CACACA_site3167]” was run?
A: The value was 8.37 ± 0.41.

Q: For “ATAAATATTGGGTGCACACACATAATATATATATAT [CACACA_site2272]”, which “gcPBM binding intensity (ln)” value is on record?
A: Its value is 10.1 ± 0.21.

Q: Which “gcPBM binding intensity (ln)” value does the source give for “AAAAAAAAAAAAATGTAATTTTTTAATTATTTATAT [GTGCAC_negctrl_site436]” here?
A: The value was 7.96 ± 0.43.

Q: For “TTATAAAAGAAAAAAAAAAAAAAAAAAAAAAAAAAA [CACACA_negctrl_site1006]”, which “gcPBM binding intensity (ln)” value is on record?
A: The value was 7.89 ± 0.43.

Q: With “AATAATAAATAAATGTGTACTTAAAAATATTATATT [XGTACX_site3005]” as the sequence, how does the “gcPBM binding intensity (ln)” value read?
A: The value was 8.44 ± 0.33.
